ELG1 genotoxic = qHTS screen for small molecules that induce genotoxicity in human embryonic kidney (HEK293T) cells expressing luciferase-tagged ELG1. HEK293T ELG1-luciferase reporter, luminescence, 16 h. Potency, µM (series often up to 46 µM), without a hit: at the highest dose activity change, positive = activation, actives largely listed as activators. 330,000 compounds, 1.3% hits. AID 504466, 2011; also: % of control where 0% means no effect; nearly all actives have a fitted effect of over 60% in size
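ELG1-luciferase HEK293T cells, 2,000/well; compound pinned in; 16 hr, 37 °C, 5% CO2; ONE-Glo, 30 min RT; luminescence on CCD imager.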
FLuc counter = qHTS profiling assay for firefly luciferase inhibitor/activator using purifed enzyme and Km concentrations of substrates (counterscreen for miR-21 project) | 360,000 compounds, 6.9% hits | AID 588342, 2011 | Potency, µM (highest dose often 57.5 µM), inactives show at the top dose activity change, negative = inhibition, actives largely listed as inhibitors | purified FLuc, Km substrates, luminescence inhibition | Luciferin 4-monooxygenase (Photinus pyralis), P08659;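 also: plate controls were vehicle for no effect and reference inhibitor for full effect; nearly all actives have a fitted effect of over 55% in size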
Target sequence (P08659 whole entry, looked up): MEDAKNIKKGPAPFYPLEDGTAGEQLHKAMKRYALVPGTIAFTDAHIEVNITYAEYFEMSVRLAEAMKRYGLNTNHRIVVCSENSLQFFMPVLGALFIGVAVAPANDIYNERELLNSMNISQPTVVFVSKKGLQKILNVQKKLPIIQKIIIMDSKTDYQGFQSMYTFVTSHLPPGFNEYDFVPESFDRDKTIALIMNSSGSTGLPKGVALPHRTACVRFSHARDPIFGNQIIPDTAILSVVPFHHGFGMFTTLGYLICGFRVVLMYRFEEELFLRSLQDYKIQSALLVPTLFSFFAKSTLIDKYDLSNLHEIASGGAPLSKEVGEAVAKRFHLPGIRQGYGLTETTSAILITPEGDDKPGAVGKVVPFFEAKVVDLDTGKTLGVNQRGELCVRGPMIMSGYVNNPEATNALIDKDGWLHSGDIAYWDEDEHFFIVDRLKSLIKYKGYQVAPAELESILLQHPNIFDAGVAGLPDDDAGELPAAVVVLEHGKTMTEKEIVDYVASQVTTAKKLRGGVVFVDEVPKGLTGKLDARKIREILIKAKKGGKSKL
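Purified P. pyralis luciferase, 10 nM final, with Km-level 10 uM D-luciferin and 10 uM ATP in 50 mM Tris acetate pH 7.5, 10 mM Mg acetate, 0.01% Tween-20, 0.05% BSA; 6-point qHTS titration about 60 µM downward; luminescence read.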
SMN2 splice enh = qHTS Assay for Enhancers of SMN2 Splice Variant Expression; HEK293 SMN2-luciferase splicing reporter, luminescence, 30-36 h; Potency, µM (series often up to 46.1 µM), inactives show at the top dose activity change, positive = activation, usual class: activators; 210,000 compounds, 2.8% hits; also: % of control where 0% means no effect; nearly all actives have a fitted effect of over 55% in size
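qHTS luciferase splicing reporter: luminescence rises when SMN2 exon 7 is included in transfected HEK293 cells. Compound exposure lasted 30-36 h at 37C, with 4.5 mM final sodium butyrate as control, followed by a ONE-Glo read.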
Rab9 promoter act = qHTS Assay for Rab9 Promoter Activators; Huh7 Rab9 promoter-luciferase reporter, luminescence, 24 h; Potency, µM (titrated, usually from 9.22 µM), for the others: at the highest dose activation, negative = inhibition, most hits filed as activators; 320,000 compounds, 2.8% hits; also: % of control where 0% means no effect; nearly all actives have a fitted effect of over 60% in size
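Huh7 cells stably carrying Rab9 promoter–luciferase reporter, plated 1500 cells/well, compound added after 2 h and incubated 24 h at 37 °C; luciferase luminescence then read after 10 min with detection reagent.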
p53 reactivator = qHTS assay for re-activators of p53 using a Luc reporter | H1299 p53-A138V BP100-luciferase reporter, luminescence, 24 h | Potency, µM (titrated, usually from 92.2 µM), for the others: at the highest dose activity change, positive = activation, hits mostly activators | 320,000 compounds, 0.063% hits; also: % of control where 0% means no effect; nearly all actives have a fitted effect of over 45% in size
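p53-null H1299 cells stably carrying temperature-sensitive p53-A138V and a BP100-luciferase reporter were pinned with compounds (4-point, 1:5 series) and held 24 hrs at 37 deg C. Luminescence was read 10 min after detection reagent.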
NPC1 prom act = qHTS Assay for NPC1 Promoter Activators | 320,000 compounds, 2.4% hits | AID 485313, 2010 | Huh7 NPC1 promoter luciferase reporter, 24 h | Potency, µM (titrated, usually from 9.22 µM), inactives show top-dose activation, actives largely listed as activators; also: % of control where 0% means no effect; nearly all actives have a fitted effect of over 60% in size
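Cells: Huh7 expressing luciferase under the NPC1 promoter, 1500/well. Seeded 2 h, compound added, incubated 24 h at 37 °C. Luciferase reagent, 10 min ambient, then luminescence.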
The depositor's hits bear a star; ? = inconclusive; . = not tested or not shown; [ ] = another dose, or the depositor's remark. Compounds with a hit are over-represented: about 7.4% of the library has one in this group of screens. Calls follow the shape of the dose curve; as a rule, active = well fitted curve in the direction sought with a large enough effect; inconclusive = small, poorly fitted or top-dose-only effect, or another doubt; inactive = no such curve, though single readings can be large; an effect the other way counts as inactive or inconclusive. Potency is read from the fitted curve at half-maximal effect.

SMILES | ELG1 genotoxic | FLuc counter | SMN2 splice enh | Rab9 promoter act | p53 reactivator | NPC1 prom act
O=C(OCCc1cc2ccccc2c(=O)o1)c1cccs1 | -1% | 4.3µM* | . | 1% | ? | 26%
CN(C)c1ccc(-c2noc(-c3ccccc3O)n2)cc1 | ? | 0.27µM* | 32% | ? | 7.1µM* | 0.71µM*
C=CCn1c(C)cc(C(=O)CSc2nnc(Cc3ccccc3)o2)c1C | 1% | 15µM* | -7% | 7% | 18% | 14%
Cc1ccc(NC(=O)CSc2ccc(-c3cccnc3)nn2)cc1 | -17% | -16% | . | -4% | 5% | -1%
COc1ccccc1NC(=O)Nc1ccc(N2CCOCC2)cc1 | ? | 17µM* | 112% | ? | 24% | ?
O=C(NC(=S)Nc1cccc2cc(O)ccc12)c1ccco1 | 0% | -4% | . | 8% | 4% | 3%
Cc1ccc(N=C2NC(=O)/C(=C\c3cccs3)S2)cc1C | 14% | ? | 3.5µM* | 23% | ? | 13%
CC1=C/C(=C\c2ccc(Br)o2)C(=O)O1 | 0% | 0% | 1% | 1% | 12% | -4%
CSCCC(NC(=O)c1ccc(Cl)cc1)C(=O)OCC(=O)N1CCCC1=O (centres undefined) | -1% | ? | . | -4% | -7% | -4%
COc1ccc2oc(=O)c(-c3csc(Nc4ccc(O)cc4)n3)cc2c1 | -1% | 3µM* | ? | 14% | ? | 0%
O=c1cc(-c2ccccc2)oc2c(O)c(O)ccc12 | . | . | -71% | . | . | .
O=C(Oc1ccc(-c2cnc3ccccc3n2)cc1)c1cccc([N+](=O)[O-])c1 | 7.3µM* | ? | 32µM* | ? | ? | ?
Cc1ccc(C(=O)NC2CCCCC2)cc1S(=O)(=O)N1CCCC1 | 16% | ? | . | 27% | 14% | 16%
COc1ccc(/C=C2\Sc3ccc(C(=O)N4CCOCC4)cc3N(C)C2=O)cc1 | -1% | 15µM* | . | 0% | -18% | 2%
CCOc1ccc(-c2cc(CCCC(=O)N3CCN(c4ccc(OC)cc4)CC3)no2)cc1 | 0% | ? | -36% | -1% | -12% | 0%
COC(=O)c1sc2nc(-c3ccco3)ccc2c1N | ? | 0.38µM* | 6.3µM* | 1.1µM* | ? | 1.4µM*
Cc1ccc(-c2noc(-c3ccccc3Br)n2)cc1 | ? | 0.67µM* | 13µM* | 2.8µM* | ? | 0.79µM*
O=C(NCCc1ccc(Cl)cc1)c1nc(-c2cccc(F)c2)n2c1CCCCC2 | . | -16% | . | . | . | .
O=C(NNc1c2ccccc2nc2ccccc12)c1ccccc1O | -7% | ? | -15% | -2% | 4% | 5%
Cc1cc(NC(=O)CC(C)C)c(=O)n(Cc2ccccc2F)c1 | 1% | 0% | . | -2% | 5% | -2%
COc1ccc2c(c1)OC/C(=C/c1ccc(OC)c(OC)c1)C2=O | . | . | -103% | . | . | .
Cc1cc(C(=O)NNC(=S)NCC(C)C)no1 | -4% | 0% | -11% | 1% | 6% | 1%
Cc1c(Cl)cccc1NC(=O)COC(=O)Cn1cnc2c1c(=O)n(C)c(=O)n2C | 1% | . | . | -8% | -4% | 8%
Cc1ccccc1Nc1c(-c2ccc(N3CCOCC3)cc2)nc2ccc(Br)cn12 | . | 3.4µM* | -8% | . | . | .
C/C(=N\O)c1sc(-c2ccccc2)nc1C | ? | 8.5µM* | 16µM* | 3.2µM* | 26% | 4µM*
SMILES | ELG1 genotoxic | FLuc counter | SMN2 splice enh | Rab9 promoter act | p53 reactivator | NPC1 prom act
CCc1ccccc1N(C(=O)c1snc(C(N)=O)c1N)C(C(=O)NCC1CCCO1)c1c[nH]c2ccccc12 (centres undefined) | -13% | -2% | . | -3% | -11% | -5%
COc1ccc(OCCC(=O)N2CCOCC2)cc1 | 3% | 0% | 11% | 0% | 4% | 5%
Cc1nn(Cc2c(F)c(F)c(F)c(F)c2F)c(C)c1NC(=O)c1cccc(COc2ccccc2Cl)c1 | ? | 6µM* | 10µM* | 0.35µM* | -1% | 0.5µM*
COc1ccc(S(=O)(=O)NCCS(=O)(=O)N2CCN(c3ccccc3)CC2)cc1OC | . | -1% | . | . | . | .
CCOC(=O)N1CCN(C(=O)CNC(=O)c2ccc(Cl)cc2)CC1 | 1% | 2% | . | 8% | -3% | 0%
Cc1ccc(NC(=O)CN2CCCCCC2)cc1Br | 4% | -9% | -18% | 1% | 9% | 7%
COc1ccc(OC)c(CCNC(=O)c2ccc3c(c2)c(C)c(C)n3Cc2ccccc2)c1 | . | -3% | . | . | . | .
O=C(NCC1CCCO1)c1ccccc1-c1nc(-c2ccc(Cl)cc2)no1 (centres undefined) | -7% | 15µM* | -4% | -6% | 3% | 3%
N#C/C(=N\Nc1ccc([N+](=O)[O-])cc1)C(=N)N1CCOCC1 | ? | ? | . | 2.8µM* | 12% | ?
CCOC(=O)[C@@H]1[C@H]2COc3ccc(Br)cc3[C@@H]2N2C(=O)N(c3ccc(C(F)(F)F)cc3)C(=O)[C@@]12C | -4% | 2% | . | -3% | . | 0%
COc1ccc(Cl)cc1Nc1nc(-c2cccnc2)cs1 | 0% | ? | . | -3% | . | 1%
COCCN(C(=O)Nc1ccccc1OC)c1nc2ccccc2s1 | 0% | ? | . | 5% | . | 1%
O=c1c2cc3c(cc2nc2sc(Nc4ccc(F)c(Cl)c4)nn12)OCO3 | . | 1% | 18% | . | . | .
O=C(CCN1CCC(c2ccccc2)C1)c1cccs1 (centres undefined) | -5% | -3% | -17% | -5% | -23% | 3%
CC1Oc2ccccc2C=C1/C=C1/SC(N2CCOCC2)=NC1=O (centres undefined) | 12% | 21µM* | 21% | ? | 8% | 20%
Cc1cc(Cl)c(C)c(S(=O)(=O)Oc2ccccc2NC(=O)CCC(=O)O)c1Cl | 1% | -1% | . | -8% | 0% | -7%
O=C(Nc1ccc(Br)cc1F)c1ccc2nsnc2c1 | 10µM* | ? | . | 3.5µM* | ? | 1.6µM*
Cc1cc(NC(=O)C2CC2)ncc1NC(=O)c1ccccn1 | ? | ? | ? | 2.5µM* | 6% | ?
Nc1ccc(C(=O)N2N=C(c3ccccc3)CC2(O)C(F)(F)F)cc1 (centres undefined) | 0% | 12µM* | . | 2% | 0% | 15%
CCN(CC)c1ccc(NC(=O)c2cccnc2)cc1 | . | ? | 23% | . | . | .
COc1ccccc1C(=O)Nc1ccc(C(=O)Nc2ccccc2C(=O)O)cc1 | -8% | 0% | . | 4% | -7% | 2%

Screening data from PubChem.
